# The list is not random: actives were taken first. Their share in the collection is about 3.1%.
# HIF-2a block: HIF-2a inhibition | 786-0 RCC cells HIF-2a reporter, luciferase luminescence, overnight | inhibition, % at 18.8 µM | 360,000 compounds, 0.72% hits | AID 624352;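 active means inhibition of the luminescence signal of 40% or more relative to plate controls, in a single-dose primary screen at 18.75 µM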
# Peg3 promoter: Peg3 promoter activity inhibition; AID 588405; 360,000 compounds, 1.7% hits; HeLa PEG-Prom luciferase reporter, luminescence, overnight; inhibition, % at 20 µM;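 active means inhibition of at least 50% at 20 µM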
# CF NFkB block: blocks PAF-induced NF-kB reporter in cystic fibrosis cells; KKLEB NF-kB-GFP reporter, GFP fluorescence overnight; inhibition, % at 5 µM; 360,000 compounds, 0.86% hits; AID 588850;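 active means at least 50% inhibition at 5 µM, scaled per plate between neutral and stimulator controls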;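 further: PAF is a Pseudomonas aeruginosa culture filtrate used as stimulus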
# TRPM1 prom inh: MITF TRPM1 promoter inhibition in SK-MEL-5 cells; SK-MEL-5 TRPM1 promoter luciferase, 24 h; inhibition, % at 12.5 µM; 330,000 compounds, 0.83% hits; AID 488899;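 active means mean inhibition across replicates of 60% or more, whatever share of single replicates reaches that level; inconclusive means some that reach 60%, reason not given; inactive means mean inhibition across replicates below 60%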
# KKLEB cytotox: counter-screen for CF NF-kB inhibitors: cytotoxicity | KKLEB CF airway cells viability, ATPlite luminescence, overnight; hits give low values; cells stimulated with P. aeruginosa culture filtrate | 360,000 compounds, 0.36% hits | activity change (cytotoxicity), % at 5 µM;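 active means corrected activity change at or below -50% at 5 µM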
# ABHD5 PLIN5 PPI: inhibitors of human ABHD5-perilipin-5 interaction; inhibition, % at 4 µM; AID 602281; Q00G26+Q8WTS1; Split G. princeps luciferase complementation, luminescence, 4 h; 360,000 compounds, 0.78% hits;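 active means inhibition above the mean inhibition across every tested compound plus 3 SD, cut at about 22% in these data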
# Target sequence (Q00G26 whole entry, looked up): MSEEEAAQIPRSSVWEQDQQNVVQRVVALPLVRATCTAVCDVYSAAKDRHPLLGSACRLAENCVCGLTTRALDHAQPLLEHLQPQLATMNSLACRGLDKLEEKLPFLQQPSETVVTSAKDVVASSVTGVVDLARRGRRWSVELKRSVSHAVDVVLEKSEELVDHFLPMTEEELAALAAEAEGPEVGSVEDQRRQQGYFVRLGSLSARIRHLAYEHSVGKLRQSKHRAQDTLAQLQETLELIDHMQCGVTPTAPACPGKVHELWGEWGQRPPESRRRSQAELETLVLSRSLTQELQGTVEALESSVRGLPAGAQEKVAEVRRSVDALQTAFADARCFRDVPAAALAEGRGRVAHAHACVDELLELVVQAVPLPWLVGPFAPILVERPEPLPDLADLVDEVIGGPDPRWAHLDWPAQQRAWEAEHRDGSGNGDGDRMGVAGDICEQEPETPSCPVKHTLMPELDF
# Target sequence (Q8WTS1 whole entry, looked up): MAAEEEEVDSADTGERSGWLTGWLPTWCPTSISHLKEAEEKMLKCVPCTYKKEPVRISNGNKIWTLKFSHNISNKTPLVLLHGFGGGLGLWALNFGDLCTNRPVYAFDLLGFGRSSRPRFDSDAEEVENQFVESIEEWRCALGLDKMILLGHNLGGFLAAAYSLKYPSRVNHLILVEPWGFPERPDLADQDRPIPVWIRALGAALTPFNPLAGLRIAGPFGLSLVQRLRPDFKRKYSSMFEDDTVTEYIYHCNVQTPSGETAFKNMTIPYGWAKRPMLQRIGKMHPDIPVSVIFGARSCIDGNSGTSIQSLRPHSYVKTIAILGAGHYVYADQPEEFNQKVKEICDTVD
# ABHD5-PLIN5 conf: confirmation of human ABHD5-PLIN5 interaction inhibitors | shares compounds with ABHD5 PLIN5 PPI | biochemical ABHD5-PLIN5 interaction, luminescence | inhibition, % at 4 µM | 2,200 compounds, 67% hits | AID 651612; in the data active means inhibition above about 23%
# HNF4 split-luc: active in HNF4 split-luciferase counter-screen for ABHD5-PLIN5 inhibitors. inhibition, % at 4 µM. 2,200 compounds, 77% hits. shares compounds with ABHD5 PLIN5 PPI. HNF4 dimerization, luminescence, biochemical;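 active means mean inhibition across replicate wells exceeding the computed hit threshold, cut at about 13% in these data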;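 further: light from luciferase halves that rejoin when HNF4 fusion proteins dimerize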
# HIF-2a conf: confirmation of HIF-2a inhibitors; shares compounds with HIF-2a block; 786-0 RCC cells, HIF-2a luciferase reporter luminescence, overnight; inhibition, % at 18.8 µM; 1,800 compounds, 56% hits; AID 651580;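 active means mean inhibition across four replicates of at least 40 percent at the single tested concentration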
# HIF-1a cs: HIF-1a inhibition counter-screen for HIF-2a hits. shares compounds with HIF-2a block. MiaPaCa-2 HIF-1a luciferase reporter, desferoxamine, overnight. inhibition, % at 18.8 µM. 1,800 compounds, 72% hits;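 active means mean inhibition of the reporter signal across four replicates at the single tested dose of 50% or more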
# Hits are given with their value; 0 = inactive; ? = inconclusive; - = no result shown.
SMILES,HIF-2a block,Peg3 promoter,CF NFkB block,TRPM1 prom inh,KKLEB cytotox,ABHD5 PLIN5 PPI,ABHD5-PLIN5 conf,HNF4 split-luc,others
CNC(=S)N(C)CCc1cc2c(c(OC)c1/C=C1/C(=O)NC(=O)N(C)C1=O)OCO2,0,0,0,0,0,35,0,18,
COc1cc(C2(C#N)CCN(C)CC2)cc(OC)c1OC,0,0,0,0,0,0,-,-,
O=c1[nH]c(=S)n(-c2ccccc2)c(O)c1C=NCCN1CCNCC1,0,0,0,0,0,0,-,-,
CCCCCCCCCCCCCCCC[N+](C)(C)C,56,95,75,0,0,0,-,-,HIF-2a conf=42;HIF-1a cs=79
CCN(CC)C(=O)Cn1cc(C=C2C(=O)N(C)C(=O)N(C)C2=O)c2ccccc21,0,0,0,0,0,0,-,-,
CC[C@H]1c2ccccc2[C@@H]2CC[C@H]1N2c1ccccc1,0,-,-,-,-,0,-,-,
COC(=O)C1=C(C(=O)OC)C2OC1c1cc3ccccc3cc12,86,95,0,112,0,81,78,109,HIF-2a conf=84;HIF-1a cs=59
CCOc1ccc(N2C(=O)NC(=O)/C(=C/c3cnc(SC)nc3)C2=O)cc1,0,0,0,0,0,28,71,87,
Clc1ccc2c(c1)C(c1ccccc1Cl)=NCc1nnc(N3CCN(CCOc4ccccc4)CC3)n1-2,0,0,0,0,0,0,-,-,
C=CCn1c(O)c(C(C)=Nc2cccc(C(F)(F)F)c2)c(=O)[nH]c1=O,0,0,0,0,0,98,0,18,
COC(=O)C1=C(c2cc3ccccc3o2)C[C@@H]2CC[C@H]1N2C(=O)NCc1ccc(F)cc1,0,0,0,0,0,0,-,-,
CC(C)(C)n1cc(C(=O)c2ccccc2)cc1-c1ccccc1,0,0,0,0,0,0,-,-,
Cc1nc2cc(-c3ccc(Cl)cc3)nn2c(C)c1CCC(=O)N1CCC2(CC1)OCCO2,81,0,0,?,0,0,-,-,HIF-2a conf=89;HIF-1a cs=68
CC1CCCCN1C(=O)Cn1cc(C=C2C(=O)N(C)C(=O)N(C)C2=O)c2ccccc21 (configuration not stated),0,0,0,0,0,0,-,-,
CCOC(=O)[C@]12Cc3cc(Cl)ccc3[C@H]1N(CC(=O)OC)C(=O)c1ccccc12,81,-,-,-,-,38,32,34,HIF-2a conf=94;HIF-1a cs=104
O=C1NC(=O)C2(CCCC2)C(=O)N1,0,0,0,0,0,0,-,-,
CCOC(=O)[C@]12Cc3cc(OC)ccc3[C@H]1N(C1CCCCC1)C(=O)c1ccccc12,0,-,-,-,-,40,0,32,
CCN1C(=O)NC(=O)/C(=C\c2cn(CC(=O)N3CCCC3)c3ccccc23)C1=O,0,0,0,0,0,25,24,26,
CC1=C(O)C(=O)C=C2C1=CC=C1C2(C)CCC2(C)C3CC(C)(C(=O)O)CCC3(C)CCC12C (configuration not stated),92,105,78,94,-75,95,102,106,
CN1OC[C@@H]2CN[C@H](c3ccc(Br)cc3)C[C@@H]21,0,0,0,-,0,0,-,-,
O=C(c1n[nH]c(=O)c2ccccc12)N1CCC2(CC1)OCCO2,0,0,0,0,0,0,-,-,
CSc1ncc(/C=C2/C(=O)NC(=O)N(c3ccc(Cl)cc3)C2=O)cn1,0,0,0,0,0,42,78,91,
CCc1ccccc1NC(=O)CN1CCN(C(=O)COc2ccccc2C#N)CC1,0,0,0,0,0,0,-,-,
CCOC(=O)[C@]12Cc3cc4ccccc4cc3[C@H]1N(Cc1ccccc1)C(=O)c1cc(OC)ccc12,0,-,-,-,-,23,0,16,
C=CCOC(=O)N1Cc2ccccc2-n2nncc2C1,0,0,0,-,0,0,-,-,
SMILES,HIF-2a block,Peg3 promoter,CF NFkB block,TRPM1 prom inh,KKLEB cytotox,ABHD5 PLIN5 PPI,ABHD5-PLIN5 conf,HNF4 split-luc,others
COC(=O)C1=C(c2cc3ccccc3o2)C[C@@H]2CC[C@H]1N2C(=O)NCc1ccco1,0,0,0,0,0,23,0,0,
CCOC(=O)[C@]12Cc3cc(OC)ccc3[C@H]1N(Cc1ccccc1)C(=O)c1cc(OC)ccc12,0,-,-,-,-,0,-,-,
CCCCCN1C(=O)c2cc(OC)ccc2[C@@]2(C(=O)OCC)Cc3cc(Cl)ccc3[C@@H]12,80,-,-,-,-,39,27,30,HIF-2a conf=97;HIF-1a cs=105
CNS(=O)(=O)c1ccc(N=Cc2c(O)n(-c3ccccc3)c(=O)[nH]c2=O)cc1,0,0,0,0,0,40,0,22,
COc1ccc(-n2c(O)c(/C=C3\C=Nc4ccc(Br)cc43)c(=O)[nH]c2=O)cc1,0,0,0,0,0,36,36,29,
O=[N+]([O-])c1ccc(N2CCOCC2)c2cccnc12,0,0,0,0,0,0,-,-,
COC(=O)Cn1cc(/C=C2\C(=O)NC(=O)N(c3ccccc3)C2=O)c2ccccc21,0,0,0,0,0,24,44,38,
COC(=O)C1=C(c2ccc3ccccc3c2)C[C@@H]2CC[C@H]1N2C,0,0,0,0,0,0,-,-,
COc1ccc(CN2Cc3cnnn3-c3ccccc3C2C#N)cc1 (configuration not stated),90,93,0,98,0,58,91,89,HIF-2a conf=96;HIF-1a cs=105
COC(=O)[C@@H]1[C@@H](C(=O)OC)C2(c3ccccc3-c3ccccc32)N(c2ccc(Cl)cc2)N1C#N,94,107,92,93,-75,78,97,96,HIF-2a conf=92;HIF-1a cs=106
O=c1[nH]c(=O)n(-c2cccc(Cl)c2)c(O)c1/C=N/c1ccccn1,0,0,0,0,0,26,0,27,
CCOC(=O)[C@]12Cc3cc(OC)ccc3[C@H]1N(C)C(=O)c1ccccc12,0,-,-,-,-,0,-,-,
CCN1CCN(c2cc(N3CCCC3)c(F)cc2[N+](=O)[O-])CC1,0,0,0,0,0,0,-,-,

# Source: PubChem (several laboratories)
